# Data as given in the supplement of paper PMC8728848.
# Shown is part of a subset that was picked to be rich in the strongest signals.
# B1: CVNH0 (Neurospora crassa), Q7S6U4 (protein)
# chain: GSHIGPYMSFHVTAEDARIEVRDNRTILFARLRREDGEWNDASYELDQIIGNNDGHFQWGGQNFTETAEDIRFHPKEGAAEQPILRARLRDCNGEFHDRDVNLTEIVENVNGEFQAKF
# B2: FBG3 (Homo sapiens), Q9H4M3 (protein)
# chain: MAVGNINELPENILLELFTHVPARQLLLNCRLVCSLWRDLIDLVTLWKRKCLREGFITEDWDQPVADWKIFYFLRSLHRNLLHNPCAEEGFEFWSLDVNGGDEWKVEDLSRDQRKEFPNDQVKKYFVTSYYTCLKSQVVDLKAEGYWEELMDTTRPDIEVKDWFAARPDCGSKYQLCVQLLSSAHAPLGTFQPDPATIQQKSDAKWREVSHTFSNYPPGVRYIWFQHGGVDTHYWAGWYGPRVTNSSITIGPPLP
# Legend:
# Assay in all cases: glycan array binding signal (z-score within array); higher = stronger binding
# Conditions in all cases: glycan notation: IUPAC condensed, linker removed
# Fuc(a1-2)Gal = biological target: Fuc(a1-2)Gal
# Method in brief: (§1)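 The binding signal is a Z-score computed within each array and averaged over linkers. Arrays of the same protein sequence at different concentrations or buffers were also averaged together. Data originate from 3228 arrays in the Consortium for Functional Glycomics database, kept only where the protein sequence was available.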
# [1] = biological target: Fuc(a1-2)Gal(b1-3)GalNAc(b1-3)Gal(b1-4)Glc
# Method in brief: as §1
# [2] = biological target: Fuc(a1-2)[GalNAc(a1-3)]Gal
# Method in brief: as §1
# Gal(a1-2)Gal = biological target: Gal(a1-2)Gal
# Method in brief: as §1
# [3] = biological target: Gal(b1-4)GlcNAc(b1-3)Gal(b1-4)GlcNAc
# Method in brief: as §1
# [4] = biological target: Gal(b1-4)GlcNAc(b1-3)Gal(b1-4)[Fuc(a1-3)]GlcNAc(b1-3)Gal(b1-4)[Fuc(a1-3)]GlcNAc
# Method in brief: as §1
# [5] = biological target: Gal(b1-4)GlcNAc(b1-6)[Gal(b1-3)]GlcNAc
# Method in brief: as §1
# Gal6S(b1-4)Glc6S = biological target: Gal6S(b1-4)Glc6S
# Method in brief: as §1
# Glc(a1-4)Glc = biological target: Glc(a1-4)Glc
# Method in brief: as §1
# Kdn(a2-3)Gal(b1-3)GlcNAc = biological target: Kdn(a2-3)Gal(b1-3)GlcNAc
# Method in brief: as §1
# [6] = biological target: Man(a1-2)Man(a1-2)Man(a1-3)[Man(a1-2)Man(a1-3)[Man(a1-2)Man(a1-6)]Man(a1-6)]Man(b1-4)GlcNAc(b1-4)GlcNAc
# Method in brief: as §1
# [7] = biological target: Man(a1-2)Man(a1-2)Man(a1-6)[Man(a1-3)]Man
# Method in brief: as §1
# [8] = biological target: Man(a1-2)Man(a1-3)[Man(a1-2)Man(a1-6)]Man
# Method in brief: as §1
# [9] = biological target: Man(a1-2)Man(a1-3)[Man(a1-3)[Man(a1-6)]Man(a1-6)]Man(b1-4)GlcNAc(b1-4)GlcNAc
# Method in brief: as §1
# Neu5Ac(a2-3)Gal = biological target: Neu5Ac(a2-3)Gal
# Method in brief: as §1
# [10] = biological target: Neu5Ac(a2-3)Gal(b1-3)GlcNAc6S
# Method in brief: as §1
# [11] = biological target: Neu5Ac(a2-3)Gal(b1-3)[Neu5Ac(a2-3)Gal(b1-4)]GlcNAc
# Method in brief: as §1
# [12] = biological target: Neu5Ac(a2-3)Gal(b1-4)GlcNAc(b1-3)Gal(b1-4)GlcNAc
# Method in brief: as §1
# [13] = biological target: Neu5Ac(a2-3)Gal(b1-4)[Fuc(a1-3)]GlcNAc(b1-3)Gal(b1-4)[Fuc(a1-3)]GlcNAc(b1-3)Gal(b1-4)[Fuc(a1-3)]GlcNAc
# Method in brief: as §1
# [14] = biological target: Neu5Ac(a2-3)Gal(b1-4)[Fuc(a1-3)]GlcNAc6S
# Method in brief: as §1
# [15] = biological target: Neu5Ac(a2-6)Gal(b1-4)GlcNAc(b1-2)Man(a1-3)[Neu5Ac(a2-6)Gal(b1-4)GlcNAc(b1-2)Man(a1-6)]Man(b1-4)GlcNAc(b1-4)GlcNAc
# Method in brief: as §1
# [16] = biological target: Neu5Gc(a2-3)Gal(b1-3)GlcNAc
# Method in brief: as §1
# [17] = biological target: Fuc(a1-2)Gal(b1-4)GlcNAc(b1-3)Gal(b1-4)GlcNAc
# Method in brief: as §1
# [18] = biological target: Fuc(a1-2)Gal(b1-4)GlcNAc6S
# Method in brief: as §1
# Fuc(a1-2)GlcNAc = biological target: Fuc(a1-2)GlcNAc
# Method in brief: as §1
# [19] = biological target: Fuc(a1-2)[Gal(a1-3)]Gal(b1-4)[Fuc(a1-3)]GlcNAc
# Method in brief: as §1
# [20] = biological target: Fuc(a1-2)[GalNAc(a1-3)]Gal(b1-4)[Fuc(a1-3)]GlcNAc
# Method in brief: as §1
# [21] = biological target: Fuc(a1-3)[Gal3S(b1-4)]GlcNAc6S
# Method in brief: as §1
# Gal(a1-4)Gal(b1-4)Gal = biological target: Gal(a1-4)Gal(b1-4)Gal
# Method in brief: as §1
# Gal(b1-3)Gal = biological target: Gal(b1-3)Gal
# Method in brief: as §1
# [22] = biological target: Gal(b1-3)GalNAc(b1-3)Gal(b1-4)GlcNAc
# Method in brief: as §1
# [23] = biological target: Gal(b1-3)[Neu5Ac(b2-6)]GlcNAc
# Method in brief: as §1
# Gal(b1-4)Glc = biological target: Gal(b1-4)Glc
# Method in brief: as §1
# Gal(b1-4)Glc6S = biological target: Gal(b1-4)Glc6S
# Method in brief: as §1
# [24] = biological target: Gal(b1-4)GlcNAc(b1-6)[Gal(b1-3)]GalNAc
# Method in brief: as §1
# Gal3S(b1-4)GlcNAc6S = biological target: Gal3S(b1-4)GlcNAc6S
# Method in brief: as §1
# Gal3S6S(b1-4)GlcNAc = biological target: Gal3S6S(b1-4)GlcNAc
# Method in brief: as §1
# Gal3S6S(b1-4)GlcNAc6S = biological target: Gal3S6S(b1-4)GlcNAc6S
# Method in brief: as §1
# GalNAc(a1-3)Gal = biological target: GalNAc(a1-3)Gal
# Method in brief: as §1
# Glc(b1-6)Glc = biological target: Glc(b1-6)Glc
# Method in brief: as §1
# Man(a1-2)Man(a1-3)Man = biological target: Man(a1-2)Man(a1-3)Man
# Method in brief: as §1
# [25] = biological target: Neu5Ac(a2-3)Gal(b1-3)[Fuc(a1-4)]GlcNAc(b1-3)Gal(b1-4)[Fuc(a1-3)]GlcNAc
# Method in brief: as §1
# [26] = biological target: Neu5Ac(a2-3)Gal(b1-4)GlcNAc6S
# Method in brief: as §1
# Neu5Ac(a2-6)Gal(b1-4)Glc = biological target: Neu5Ac(a2-6)Gal(b1-4)Glc
# Method in brief: as §1
# [27] = biological target: Neu5Ac(a2-8)Neu5Ac(a2-8)Neu5Ac(a2-3)[GalNAc(b1-4)]Gal(b1-4)Glc
# Method in brief: as §1
# [28] = biological target: Neu5Ac(b2-6)Gal(b1-4)GlcNAc
# Method in brief: as §1
binder,measurement,setting,value
B1,glycan array binding signal (z-score),Fuc(a1-2)Gal,-0.372
same,glycan array binding signal (z-score),[1],3.75
same,glycan array binding signal (z-score),[2],-0.436
same,glycan array binding signal (z-score),Gal(a1-2)Gal,-0.423
same,glycan array binding signal (z-score),[3],-0.427
same,glycan array binding signal (z-score),[4],-0.186
same,glycan array binding signal (z-score),[5],-0.381
same,glycan array binding signal (z-score),Gal6S(b1-4)Glc6S,-0.362
same,glycan array binding signal (z-score),Glc(a1-4)Glc,-0.391
same,glycan array binding signal (z-score),Kdn(a2-3)Gal(b1-3)GlcNAc,-0.44
same,glycan array binding signal (z-score),[6],3.89
same,glycan array binding signal (z-score),[7],3.68
same,glycan array binding signal (z-score),[8],4.06
same,glycan array binding signal (z-score),[9],-0.376
same,glycan array binding signal (z-score),Neu5Ac(a2-3)Gal,-0.431
same,glycan array binding signal (z-score),[10],0.204
same,glycan array binding signal (z-score),[11],-0.411
same,glycan array binding signal (z-score),[12],-0.351
same,glycan array binding signal (z-score),[13],-0.226
same,glycan array binding signal (z-score),[14],-0.433
same,glycan array binding signal (z-score),[15],-0.408
same,glycan array binding signal (z-score),[16],-0.433
B2,glycan array binding signal (z-score),Fuc(a1-2)Gal,0.149
same,glycan array binding signal (z-score),[17],-0.582
same,glycan array binding signal (z-score),[18],0.121
same,glycan array binding signal (z-score),Fuc(a1-2)GlcNAc,-0.096
same,glycan array binding signal (z-score),[19],0.034
same,glycan array binding signal (z-score),[20],0.422
same,glycan array binding signal (z-score),[21],1.94
same,glycan array binding signal (z-score),Gal(a1-4)Gal(b1-4)Gal,-0.387
same,glycan array binding signal (z-score),Gal(b1-3)Gal,-0.052
same,glycan array binding signal (z-score),[22],-0.569
same,glycan array binding signal (z-score),[23],-0.544
same,glycan array binding signal (z-score),Gal(b1-4)Glc,0.009
same,glycan array binding signal (z-score),Gal(b1-4)Glc6S,0.065
same,glycan array binding signal (z-score),[24],-0.478
same,glycan array binding signal (z-score),Gal3S(b1-4)GlcNAc6S,2.99
same,glycan array binding signal (z-score),Gal3S6S(b1-4)GlcNAc,1.73
same,glycan array binding signal (z-score),Gal3S6S(b1-4)GlcNAc6S,7.93
same,glycan array binding signal (z-score),GalNAc(a1-3)Gal,-0.033
same,glycan array binding signal (z-score),Glc(b1-6)Glc,1.71
same,glycan array binding signal (z-score),Man(a1-2)Man(a1-3)Man,-0.171
same,glycan array binding signal (z-score),[25],0.235
same,glycan array binding signal (z-score),[26],-0.064
same,glycan array binding signal (z-score),[13],-0.514
same,glycan array binding signal (z-score),Neu5Ac(a2-6)Gal(b1-4)Glc,-0.34
same,glycan array binding signal (z-score),[27],0.271
same,glycan array binding signal (z-score),[28],-0.75
